# In PubChem BioAssay AID651871 (Sanford-Burnham Center for Chemical Genomics, 2012):
# Values joined by “and” are separate entries in the source; they are usually repeats but may differ in a detail not shown here. Identical values can stand only once.
# System: HL-1
# Assay: cardiomyocyte survival under oxidative or metabolic stress – cell-based, panel, H9c2 and HL-1, ATP luminescence, set 2, SAR follow-up (AID 651871);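 note: cells exposed to stressor for 2 h before ATP readout; reference of the scale not given here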
# Conditions: H9c2/HL-1 cardiomyocytes, H2O2 oxidative stress; with H2O2, run 3, at 79 µM (top of the series)
row,Structure (SMILES),activity (protection/inhibition)
1,COc1ccc2nc(-c3cc(OC)c(OC)c(OC)c3)cc(C(=O)NCC(=O)Nc3ccc(C(C)=O)cc3)c2c1,19.5% and 32.9%
2,CCOC(=O)c1cccc(NC(=O)CNC(=O)c2cc(-c3cc(OC)c(OC)c(OC)c3)nc3ccccc23)c1,48.4%
3,COc1cc(-c2cc(C(=O)Nc3cccc(C(=O)NCc4ccccc4)c3)c3ccccc3n2)cc(OC)c1OC,14.7%
4,COc1ccc2c(c1OC)C(=O)N1c3ccccc3C(=O)N(Cc3cccc(Cl)c3Cl)C21 (centres undefined),5.43% and -7.46% and 6.3%
